High-throughput results deposited in PubChem by Columbia University Molecular Screening Center.
The full list was thinned out, with hits kept by preference.
VCAM1 pot = enhances TNF alpha induced VCAM1 expression in HUVEC; HUVEC TNFa-stimulated VCAM-1 immunofluorescence, high-content imaging; scaled per plate to unstimulated/TNFa-only wells; activation, % at 2 µM; 93,000 tested, 0.19% active;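 active = activation above the screen mean plus 3 SD, with well images confirming the hit on visual review, cut at about 28% in these data, passing the limit was not always enough; inconclusive = activation above that limit but images do not confirm it; inactive = activation not above that limit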;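 also: signal is the number of cytoplasmic VCAM-1 stained grains per positive cell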
VCAM1 pot conf = potentiators of TNFa-induced VCAM1 expression, confirmation, imaging, HUVEC, triplicate retest | shares compounds with VCAM1 pot | HUVEC TNFa-stimulated VCAM-1 immunofluorescence imaging | activation, % at 2 µM | AID 1034 | 230 tested, under 10 active;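 active = activation above 30% in triplicate retests at 2 µM, then confirmed by visual review of the well images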;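 also: scaled per plate between unstimulated and TNFa-stimulated DMSO control wells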
An asterisk follows results filed as active; ? = inconclusive.

SMILES | VCAM1 pot | others
Cc1ccc(OCc2nnc(SCC(=O)N3CCOCC3)n2C)cc1 | -15
CC(C)c1cc(C(=O)NCc2ccco2)no1 | -10
COc1ccc(C(C#N)(CCC#N)CCC#N)cc1OC | 37* | VCAM1 pot conf=-19
CCOc1ccc(C=O)cc1CN1CCCCC1 | -95
C=C(C)CSc1nc(N)c2c(C)c(C)sc2n1 | 0
O=C1OCC(CO)(CO)N=C1NNc1ccccc1Cl | 6
CCC(C)(C)NC(=O)C(OC(=O)c1ccco1)c1ccccc1OC (stereo unspecified) | 8
CCN(CC)C(=O)CSc1nc(-c2cccs2)cc(-c2cccs2)c1C#N | 50* | VCAM1 pot conf=-20
Cc1ccc(CCN2CC(C(=O)NCCCOC(C)C)CC2=O)cc1 (stereo unspecified) | 2
Cc1ccc(Cc2nnc3n(-c4ccccc4)nc(C(=O)c4ccccc4)n3c2=O)cc1 | -17
Cc1ccc(S(=O)(=O)N2CCOCC2)cc1C(=O)OCC(=O)N1CCc2ccccc2C1 | 3
COc1ccc(CCC(=O)NCCc2cn3c(C)csc3n2)cc1 | 1
O=[N+]([O-])c1ccc(NCCNc2ccc(Cl)nn2)cc1 | 2
Cc1ccc(C(C(=O)NC2CCCCC2)N(Cc2ccco2)C(=O)Cc2c[nH]c3ccccc23)o1 (stereo unspecified) | 4
CC(=O)c1c(N2CCC(C(N)=O)CC2)nc(=S)n(-c2ccccc2)c1C | 1
Cc1[nH]n(-c2ccc([N+](=O)[O-])cc2)c(=O)c1N=Nc1nc2ccccc2s1 | -52
O=C(O)CSc1nnc(Cn2cnc3ccccc32)n1CCc1ccccc1 | -1
CCCc1[nH]nc2c1C(c1ccc(OC)c(CSC3=NCCS3)c1)C(C#N)=C(N)O2 (stereo unspecified) | -5
CCc1nnc(NC(=O)c2ccc(OC)cc2OC)s1 | 64* | VCAM1 pot conf=-1
Cc1c(NC(=O)CC2CC(C)OC2=O)c(=O)n(-c2ccccc2)n1C (stereo unspecified) | 2
Cc1ccc(N2CN=c3s/c(=C\c4cccnc4)c(=O)n3C2)cc1 | 98* | VCAM1 pot conf=1
CC(C)(C)n1ncc(Oc2ccc(Oc3cnn(C(C)(C)C)c(=O)c3Cl)cc2)c(Cl)c1=O | 2
CCCCP(=O)(CCCC)Cc1ccccc1O | -6
Cc1ccc(-c2nnn(CC(=O)N(Cc3ccco3)C(C(=O)NC3CCCC3)c3cccs3)n2)o1 (stereo unspecified) | -3
Cc1cc(C)c(OCC(=O)Nc2cccc(O)c2)cc1C | 26
SMILES | VCAM1 pot | others
N#CCCNC(=O)CCN1CCOCC1 | -2
Cc1cc(C)c2c(N)c(C(=O)N3CCN(c4ncccn4)CC3)sc2n1 | -22
CC(C)(C)Nc1nc(NCc2cccnc2)nc(N2CCOCC2)n1 | -14
Fc1ccc(CSc2ncnc3sc4c(c23)CCCC4)cc1 | 42
O=C(CCSc1nnc(-c2ccco2)o1)Nc1ccccc1 | 44* | VCAM1 pot conf=-16
Cc1nnsc1C(=O)Nc1cccc(Cl)c1Cl | 1
CN1CCN(S(=O)(=O)c2ccc(Sc3nnc(-c4cccs4)n3-c3ccccc3)nc2)CC1 | 59* | VCAM1 pot conf=-6
COc1cccc(Cn2cnc3c(NS(=O)(=O)c4cccc(Cl)c4Cl)c(C)c(C)cc32)c1 | -1
O=C(NC1CCSC1=O)c1cccc(C(=O)NC2CCSC2=O)c1 (stereo unspecified) | -1
Clc1ccc2nc(C3CCN(Cc4nnnn4C4CCCCC4)CC3)[nH]c2c1 | 60* | VCAM1 pot conf=-4
CCOc1ccc(OCC)c(S(=O)(=O)N2CCCCC2C)c1 (stereo unspecified) | -3
COc1ccc(C(=O)c2ccc(N(C)C)cc2)c2ccccc12 | -60
O=C1CC(c2ccccc2)CN1S(=O)(=O)c1ccccc1 (stereo unspecified) | -6
COc1ccc(C(CNC(=O)c2ccc3c(c2)C(=O)N(CCC(C)C)C3=O)N2CCOCC2)cc1 (stereo unspecified) | -10
CCOC(=O)CNC(=O)c1cc(C)oc1C | -3
O=C(NCc1ccco1)c1sc2cc(F)ccc2c1Cl | 44* | VCAM1 pot conf=-10
COCc1cc(Sc2c(Cl)cccc2Cl)nc(-c2ccccc2)n1 | 8
O=C(CN1CCC(c2nc3ccccc3[nH]2)CC1)NCc1ccc2c(c1)OCO2 | 1
O=C(Nc1ccc2c(c1)CCC2)c1cnccn1 | 6
COc1ccc(CN2CCCCC2C(=O)Nc2ccc(OC)c(OCC(C)C)c2)cc1OC (stereo unspecified) | -97
CCn1c(=O)c2c(cnn2C)c2ccccc21 | -13
c1ccc(-n2ncc3c(NCc4ccco4)ncnc32)cc1 | -6
Cn1cnnc1SCC(=O)Nc1ccccc1C(=O)NC1CC1 | 36* | VCAM1 pot conf=-13
CN(C)N=Nc1ccc(S(=O)(=O)N2CCSC2C(=O)O)cc1 (stereo unspecified) | -12
CC1OC(Nc2cccc3ccccc23)C(O)C(O)C1O (stereo unspecified) | ? | VCAM1 pot conf=0
SMILES | VCAM1 pot | others
O=c1[nH]nnc2sc3c(c12)CCCC3 | -44
COc1ccc(-n2c(SCC(=O)N3CCOCC3)nc(O)c(Cc3ccccc3)c2=O)cc1 | -30
CCCCOC(=O)n1c(SCC(=O)N(C)C)nc2ccccc21 | 16
CCCSc1nnc(C(C)C)n1N | -4
Cc1cc(C)c2cc(CN(Cc3ccc4c(c3)OCO4)Cc3nnnn3Cc3ccco3)c(=O)[nH]c2c1 | 54* | VCAM1 pot conf=-5
Cn1c(SCC(=O)NC2CC2)nnc1-c1cccc(NC(=O)c2ccccc2F)c1 | 0
COC(=O)c1nn(-c2cccc(C(F)(F)F)c2)c(=O)cc1Sc1ccccn1 | -12
